Measurements: PubChem BioAssay AID1159580 (chemical genetic matrix, 2015)
Where “and” joins values, the source holds several entries; their conditions need not be identical. Identical values can stand only once. About 2,000 (36%) of roughly 5,500 compounds were called active. Roughly 18% stayed inconclusive and do not appear here. No stated cut-off is given here; in the data, active means normalized growth mostly below about 0.91 (no sharp cut-off); inconclusive means no clear call, values can overlap the other calls; inactive means mostly above about 0.92. The list shows a part of the results.

Assay: chemical genetic growth profiling, strain panel (AID 1159580);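 further: tested at 20 µM; growth read once vehicle control cultures reached saturation at 30 °C; 1 = growth at the plate median or of vehicle wells; lower values mean less growth of the strain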
Settings: S. cerevisiae deletion strains, growth OD

Measured: normalized growth

COC(C)(C)CCC[C@H](C)C/C=C/C(C)=C/C(=O)OC(C)C
inactive: locus YAL013W, strain DEP1, hits give low values 0.998 | locus YAL021C, strain ccr4, hits give low values 1.03 | locus YAL026C, strain drs2, hits give low values 1.01 | locus YAL030W, strain snc1, hits give low values 1.03 | locus YBL061C, strain skt5, hits give low values 1.02 | locus YBR009C, strain hhf1, hits give low values 1.01 | locus YBR021W, strain FUR4, hits give low values 0.985 | locus YBR023C, strain chs3, hits give low values 1.02 | locus YBR171W, strain sec66, hits give low values 1.02 | locus YBR229C, strain ROT2, hits give low values 1 | locus YBR231C, strain swc5, hits give low values 1 | locus YBR279W, strain paf1, hits give low values 1 | locus YCL011C, strain gbp2, hits give low values 1.02 | locus YCL016C, strain dcc1, hits give low values 1.01 | locus YCL029C, strain bik1, hits give low values 1.05 | locus YCL061C, strain MRC1, hits give low values 1.02 | locus YCL069W, strain vba3, hits give low values 1.03 | locus YCR088W, strain abp1, hits give low values 1.02 | locus YDL005C, strain med2, hits give low values 1 | locus YDL035C, strain GPR1, hits give low values 1 | locus YDL040C, strain nat1, hits give low values 1 | locus YDL074C, strain BRE1, hits give low values 0.998 | locus YDL101C, strain DUN1, hits give low values 1.01 | locus YDL134C, strain PPH21, hits give low values 1.01 | locus YDL185W, strain tfp1, hits give low values 1.01 | locus YDL192W, strain arf1, hits give low values 1.03 | locus YDR001C, strain nth1, hits give low values 1.02 | locus YDR069C, strain doa4, hits give low values 1.01 | locus YDR101C, strain arx1, hits give low values 1.02 | locus YDR137W, strain rgp1, hits give low values 1.09 | locus YDR150W, strain NUM1, hits give low values 0.994 | locus YDR159W, strain sac3, hits give low values 1.03 | locus YDR162C, strain NBP2, hits give low values 1 | locus YDR195W, strain ref2 0.99 | locus YDR297W, strain sur2, hits give low values 1.02 | locus YDR318W, strain mcm21, hits give low values 1.03 | locus YDR334W, strain swr1, hits give low values 1.02 | locus YDR335W, strain msn5, hits give low values 1.03 | locus YDR388W, hits give low values 1.02 | locus YDR392W, strain spt3, hits give low values 1.05 | locus YDR502C, strain sam2, hits give low values 1.03 | locus YEL003W, strain gim4, hits give low values 1.01 | locus YEL037C, strain rad23, hits give low values 1.01 | locus YEL061C, strain CIN8 (second series), hits give low values 1.02 | locus YEL061C, strain CIN8, hits give low values 0.999 | locus YER015W, strain faa2, hits give low values 1.01 | locus YER016W, strain bim1, hits give low values 1.02 | locus YER110C, hits give low values 1.03 | locus YER111C, strain swi4, hits give low values 1.01 | locus YER155C, strain BEM2 (second series), hits give low values 1.01 | locus YER155C, strain BEM2, hits give low values 0.99 | locus YER167W, strain BCK2, hits give low values 1.01 | locus YFR010W, strain ubp6, hits give low values 1 | locus YGL078C, strain dbp3, hits give low values 1.02 | locus YGL086W, strain mad1, hits give low values 1 | locus YGL167C, strain pmr1, hits give low values 1.02 | locus YGL173C, strain kem1, hits give low values 1.02 | locus YGL227W, strain vid30, hits give low values 1.05 | locus YGL240W, strain doc1, hits give low values 1.03 | locus YGL248W, strain PDE1, hits give low values 1.01 | locus YGL253W, strain hxk2, hits give low values 1 | locus YGR078C, strain PAC10, hits give low values 1.01 | locus YGR135W, strain pre9, hits give low values 1.04 | locus YGR229C, strain SMI1, hits give low values 1.03 | locus YGR252W, strain gcn5, hits give low values 1.06 | locus YHR013C, strain ard1, hits give low values 1.03 | locus YHR027C, strain rpn1, hits give low values 1 | locus YHR030C, strain SLT2, hits give low values 1 and 0.961 | locus YHR079C, strain IRE1 (second series), hits give low values 1.01 | locus YHR079C, strain IRE1, hits give low values 0.942 | locus YHR094C, strain hxt1, hits give low values 1.01 | locus YHR129C, strain ARP1, hits give low values 0.998 | locus YHR142W, strain chs7, hits give low values 0.979 | locus YHR200W, strain rpn10, hits give low values 1.02 | locus YIL066C, strain RNR3, hits give low values 1.01 | locus YIL073C, strain SPO22, hits give low values 1.08 | locus YIL125W, strain kgd1, hits give low values 1.01 | locus YIR030C, strain dcg1, hits give low values 1.03 | locus YJL092W, strain hpr5, hits give low values 1.03 | locus YJL095W, strain BCK1 (second series), hits give low values 1.02 | locus YJL095W, strain BCK1, hits give low values 1.03 and 0.955 | locus YJL115W, strain asf1, hits give low values 1.02 | locus YJL129C, strain trk1, hits give low values 0.942 | locus YJL134W, strain LCB3, hits give low values 1 | locus YJL154C, strain vps35, hits give low values 1.01 | locus YJL164C, strain tpk1, hits give low values 1 | locus YJL166W, strain qcr8, hits give low values 1.02 | locus YJL168C, strain set2, hits give low values 1.02 | locus YJL187C, strain SWE1 (second series), hits give low values 1.02 | locus YJR043C, strain POL32, hits give low values 1.01 | locus YJR066W, strain TOR1, hits give low values 0.892
